Inconclusive results are not listed. Unmarked numbers belong to inactive results. Calls come from the whole dose curve; as a rule, active = well fitted inhibition curve with a large enough effect; inconclusive = small, poorly fitted or top-dose-only effect; inactive = no such curve, though single readings can be large or run the other way.
Experiment: Confirmatory fluorescence-based thiol-reactive (MSTI) qHTS assay for identification of artifact compounds
Details: MSTI thiol-reactivity probe, 1 h; series mostly up to 39.2 µM; activity change, negative = inhibition: at the top concentration
From the text: PI: Alexander Tropsha Ph.D. UNC Eshelman School of Pharmacy University of North Carolina, Chapel Hill, North Carolina Hits from high-throughput screening (HTS) of chemical libraries are often false positives due to their interference with the assay detection technology. In response to this problem, we generated the largest publicly available library of chemical liabilities and developed a free webtool to predict HTS artifacts, both of which are described herein. More specifically, we generated, curated, and integrated HTS datasets for thiol reactivity, redox activity, and luciferase (firefly and nano) activity. Using these curated datasets, we developed and validated several Quantitative Structure-Interference Relationship (QSIR) models to predict nuisance behavior. […] These models were employed for virtual profiling of the National Center for Advancing Translational Science's (NCATS) in-house library, and 256 compounds for each assay were selected for the experimental validation of nuisance behavior. The BA for these external predictions ranged from 58 to 78% for compounds within the applicability domains of the models. […] The models developed in this study, along with aggregation models previously developed by our group (SCAM Detective) were implemented in "Liability Predictor," an online tool which may be used as part of chemical library design or for triaging HTS hits. Both the models and the curated datasets are publicly available at https://liability.mml.unc.edu/.
PROTOCOL TABLE SEQUENCE No. (e.g., 1, 2, 3, etc.); PARAMETER (e.g., Cells, Incubation, Reagent, etc.); VALUE; DESCRIPTION. 1; Reagent; 4 uL; […]. 2; Compounds and control; 16 nL; Kalypsis pin tool (Wako USA) equipped with a 1536-well pin head. 3; Incubation; 1 hour. 4; Detection; Fluorescence, ViewLux microplate reader, 525 nm excitation, 598 nm emission. NOTES (numbers refer to Sequence numbers above) 1. Assays determining (E)-2-(4-mercaptostyryl)-1,3,3-trimethyl-3H-indol-1-ium (MSTI) reactivity were performed as previously described in the literature with modifications for the quick identification of compounds reacting with thiol. In brief, 4 uL of MSTI or positive control Acetyl-MSTI (final concentrations of 4 uM and 4 uM, respectively) in assay buffer (2% DMSO in 1X PBS pH 7.4) was dispensed into all wells of a 1536-well assay plate (solid-bottom black plate; Greiner Bio One, Monroe, NC). 2. A Wako Pin-tool (Wako Automation, Richmond, VA) was used to transfer 16 nL of compounds (consisting of 7-plates in qHTS format, final concentration range 18.3 nM to 114 uM) or control MLS001163887 (final concentration range 1.22 nM to 40 uM). 3. Plates were centrifuged (121xg, 15 seconds) and incubated for 1 hour at room temperature protected from light. 4. Samples were read for fluorescence (Ex/Em = 525(20)/598(25) nm) on a ViewLux CCD imager (PerkinElmer). Data were normalized to Acetyl-MSTI (0% activity) and MSTI (100% activity) and the resulting percent inhibition data were fitted to a 4-parameter Hill equation using NCATS in-house software.

| SMILES | activity change, negative = inhibition |
| --- | --- |
| COc1ccc2[nH]cc(CCNCc3ccc(Br)cc3)c2c1 | -9.28% |
| c1ccc2sc(SNC3CCCCC3)nc2c1 | 25.4% |
| O=c1ccc2cc(O[C@@H]3O[C@H](CO)[C@H](O)[C@H](O)[C@H]3O)c(O)cc2o1 | 5.87% |
| C[C@H]1CCCC(=O)CCC/C=C/c2cc(O)cc(O)c2C(=O)O1 | 90.4% |
| CC1CCCC(O)CCCCCc2cc(O)cc(O)c2C(=O)O1 (configuration not stated) | 108% [at 78.4 µM] |
| CC[C@H]1[C@@H]2C[C@H]3[C@@H]4N(C)c5ccccc5[C@]45C[C@@H](C2[C@H]5O)N3[C@@H]1O (some centres not stated) | -8.38% [at 13.1 µM] |
| COc1ccc2c3c1O[C@H]1[C@@H](O)C=C[C@H]4[C@@H](C2)NCC[C@@]341 | 31.7% [at 88 µM] |

From PubChem BioAssay AID1845226 (National Center for Advancing Translational Sciences (NCATS), 2023)
